SMILES strings stand for the structures. A number with no mark means an inactive call. Inconclusive results are not listed. Active and inactive are the calls of the source. Unless noted, the call rests on the fitted dose curve; in most records, active means well fitted curve in the direction sought with a large enough effect in the repeat runs; inconclusive means weak or mixed curves; inactive means no such curve, though single readings can be large; an effect the other way counts as inactive or inconclusive.

The values below come from PubChem BioAssay (Tox21).

A short description of experiment [1]: qHTS assay for small molecule agonists of the p53 signaling pathway (AID 651631; calls by dose curve; further: nearly all actives have a fitted effect of over 15% in size; further: potency means the concentration at half of the fitted maximal effect). The gist of the method: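 HCT-116 cells carrying a stable p53 response element–beta-lactamase reporter were plated, rested 5 h at 37 °C, then exposed to compound in DMSO for 16 h at 37 °C; reporter activity was read as FRET substrate fluorescence after 2 h at room temperature.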

Experiment [2] is described as follows: qHTS assay for small molecules that induce genotoxicity in human embryonic kidney cells expressing luciferase-tagged ATAD5 (AID 651632). Further: nearly all actives have a fitted effect of over 15% in size. Further: potency means the concentration at half of the fitted maximal effect. The gist of the method:
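Test compounds were delivered by pin tool onto HEK293T reporter cells (2,000/well) expressing ATAD5 fused to luciferase. After 16 hr at 37C, 5% CO2, Amplite was added for 30 min at room temperature and luminescence was measured.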

Experiment [3] can be described thus: qHTS assay for small molecule agonists of the p53 signaling pathway - cell viability (AID 651633; calls by dose curve; further: nearly all actives have a fitted effect of over 30% in size; further: potency means the concentration at half of the fitted maximal effect). A digest of the protocol: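 Viability counter-read: CellTiter-Glo luminescence (30 min, room temperature) in the same p53RE-bla plates. These plates had been exposed to compounds for 16 h at 37 C.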
The nature of experiment [4]: qHTS assay for small molecules that induce genotoxicity in human embryonic kidney cells expressing luciferase-tagged ATAD5 - cell viability (AID 651634; calls by dose curve; further: nearly all actives have a fitted effect of over 25% in size; further: potency means the concentration at half of the fitted maximal effect). The gist of the method:
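Quantitative high-throughput format. HEK293T cells expressing ATAD5 fused to luciferase were plated at 2,000 cells/well and treated 15.5 hr with compound versus DMSO. Viability was determined by fluorescent live-cell protease substrate, 30 min at 37C.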

A short description of experiment [5]: qHTS assay for small molecule disruptors of the mitochondrial membrane potential - cell viability (AID 720634; calls by dose curve; further: nearly all actives have a fitted effect of over 20% in size; further: potency means the concentration at half of the fitted maximal effect). The gist of the method: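 Same-well counter-screen: following the MMP dye addition, CellTiter-Glo was added to 1 hr compound-treated HepG2 cells and luminescence read after 30 min at room temperature.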
Experiment [6] in a line: qHTS assay to test for compound auto fluorescence at 590 nm (red) in HepG2 cells (AID 720674). Further: on the % scale 0 is the no-effect control and ±100 the full control effect. The gist of the method:
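1 hr compound incubation on HepG2 cells, 37 C, 5% CO2; plate read ex 540 nm / em 590 nm; intensities reported as Rose Bengal sodium equivalents.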

Experiment [7] is described as follows: qHTS assay to test for compound auto fluorescence at 535 nm (green) in HepG2 cells (AID 720675). Further: on the % scale 0 is the no-effect control and ±100 the full control effect.
A short description of experiment [8]: qHTS assay to test for compound auto fluorescence at 460 nm (blue) in HEK293 cells (AID 720678). Further: potency means the concentration at half of the fitted maximal effect. On fluorescence, % of triamterene: on the % scale 0 is the no-effect control and ±100 the full control effect. The gist of the method: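 Intrinsic compound fluorescence is recorded in live HEK293 cultures after overnight incubation at 37C, 5% CO2, using excitation 405 nm and emission 460 nm. Values are referenced to triamterene.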
The nature of experiment [9]: qHTS assay to test for compound auto fluorescence at 590 nm (red) in HEK293 cells (AID 720679). Further: on the % scale 0 is the no-effect control and ±100 the full control effect. The gist of the method:
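Red autofluorescence, HEK293 cells: 2,000 cells/well; attach 4-5 hr 37C; add 23 nL cpd or DMSO; incubate o/n 37C 5% CO2; read Ex540/Em590; Rose Bengal sodium reference.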

Experiment [10] is described as follows: qHTS assay for small molecule disruptors of the mitochondrial membrane potential (AID 720635). Further: potency means the concentration at half of the fitted maximal effect. The gist of the method: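 Mitochondrial membrane potential tracked with Mito-MPS dye, red aggregates (ex 540/em 590 nm) against green monomers (ex 490/em 535 nm). Compound treatment 1 hr at 37C, dye 30 min in HepG2.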
Tags describe the fitted curve by direction and shape or compound fluorescence and quenching.

For `C=Cc1cccc(C)c1`, the Potency entry in experiment [1], in experiment [2], in [3], in experiment [4], in experiment [5] and in experiment [6] was “inactive” each time. The Potency entry in [7], in experiment [8] and in experiment [9] was “inactive” in each case.
For `CC(=O)CC(=O)Nc1ccc(S(=O)(=O)O)cc1`, the Potency result in [1], in experiment [2], in experiment [3], in experiment [4], in [6] and in experiment [7] was “inactive” throughout. The Potency result in [8] and in experiment [9] was “inactive” each time.
On to `Nc1ccc(NCCO)c([N+](=O)[O-])c1`, for which the Potency result in [1], in [2], in experiment [3], in [5], in experiment [6] and in experiment [7] was “inactive” in each case. For the same compound, the Potency result in experiment [8] and in experiment [9] was “inactive” throughout. In experiment [10], the Potency was 15.4 µM (active).
Consider `CCc1oc2ccccc2c1C(=O)c1cc(I)c(O)c(I)c1`, for which the Potency was 23.7 µM (active) in [1], 26.6 µM (active) in experiment [3] and 26.6 µM (active) in experiment [5]. In addition, the Potency entry in experiment [2], in experiment [6], in experiment [7], in [8] and in experiment [9] was “inactive” in each case.
Consider `CCC(=O)C(=O)CC`, for which the Potency result in experiment [1], in experiment [2], in experiment [3], in experiment [4], in [5] and in experiment [6] was “inactive” in each case. The Potency result in experiment [7], in experiment [8] and in experiment [9] was “inactive” throughout.
Turning to `OC12N=C(c3ccccc3)SC1Cc1cc(Cl)ccc12` (stereo not given), the Potency result in [1], in experiment [2], in experiment [3], in [4], in experiment [6] and in [7] was “inactive” in each case. Further, the Potency result in experiment [8] and in experiment [9] was “inactive” throughout. For the same compound, the Potency in experiment [10] is 17.2 µM (active).
As for `O=c1c(O)c(-c2ccc(O)cc2O)oc2cc(O)cc(O)c12`, the Potency entry in experiment [1], in [2], in [4], in [5], in [6] and in experiment [7] was “inactive” each time. Further, the Potency result in [8] and in experiment [9] was “inactive” each time. The Potency in [10] is 22.9 µM (active).
As to `CN(C)Cc1cc(C(C)(C)C)c(O)c(C(C)(C)C)c1`, the Potency entry in [1], in [2], in experiment [3], in experiment [4], in experiment [5] and in [7] was “inactive” each time. Besides, the Potency entry in experiment [8] and in experiment [9] was “inactive” throughout.
Regarding `OC1CCC(C2CCCCC2)CC1` (stereo not given), the Potency entry in experiment [1], in experiment [2], in experiment [3], in experiment [4], in experiment [6] and in [7] was “inactive” in each case. In addition, the Potency result in experiment [8] and in [9] was “inactive” throughout.
As to `c1cnccn1`, the Potency result in experiment [1], in [2], in experiment [3], in experiment [4], in [5] and in experiment [7] was “inactive” each time. The Potency result in experiment [8] and in experiment [9] was “inactive” each time.
As to `CC1=CCC(=C(C)C)CC1`, the Potency entry in [1], in experiment [2], in experiment [3], in experiment [4], in experiment [7] and in [8] was “inactive” throughout. For the same compound, the Potency entry in experiment [9] is “inactive”.
`O=C(O)c1cc(N=Nc2ccc([N+](=O)[O-])cc2)ccc1O`: the Potency entry in experiment [1], in experiment [3], in [6], in experiment [7], in [8] and in [9] was “inactive” each time. For the same compound, the Potency was 15.1 µM (active) in experiment [2], 53.5 µM (active) in experiment [4] and 53.5 µM (active) in [10].
Regarding `CCN1C(=O)c2ccccc2C1Nc1ccc(OCCN2CCCCC2)cc1` (stereo not given), the Potency entry in [1], in [2], in experiment [3], in experiment [4], in experiment [5] and in experiment [6] was “inactive” each time. The Potency result in experiment [7], in [8] and in experiment [9] was “inactive” in each case.
As to `OC1CCCc2ccccc21` (stereo not given), the Potency result in [1], in [2], in experiment [3], in [4], in experiment [5] and in experiment [7] was “inactive” throughout. The Potency result in experiment [8] and in experiment [9] was “inactive” in each case.
With `COc1cc(S(=O)(=O)O)c(C)cc1N=Nc1c(O)ccc2cc(S(=O)(=O)O)ccc12`, the Potency result in [1], in experiment [2], in experiment [3], in [5], in [6] and in experiment [7] was “inactive” in each case. In addition, the Potency entry in experiment [8] and in experiment [9] was “inactive” each time. Besides, the Potency in experiment [4] was 27.3 µM (active).
Consider `CC(C)(c1cc(Br)c(OCC(Br)CBr)c(Br)c1)c1cc(Br)c(OCC(Br)CBr)c(Br)c1` (stereo not given), for which the Potency result in experiment [1], in experiment [2], in [3], in [4], in experiment [6] and in [7] was “inactive” throughout. In addition, the Potency result in experiment [8] and in [9] was “inactive” throughout.
Regarding `COC(=O)Nc1nc2ccc(C(=O)c3ccccc3)cc2[nH]1`, the Potency is 0.16 µM (active) in experiment [1] and 3.2 µM (active) in experiment [2]. The Potency entry in [3], in [4] and in [5] was “inactive” in each case. Further, the fluorescence, relative to Rose Bengal in experiment [6] was -0.678% [at 18.6 µM]. In [7], the fluorescence, % of fluorescein control was 0.0492% [at 18.6 µM]. The fluorescence, % of triamterene in [8] is 0.0612% [at 18.6 µM]. For the same compound, the fluorescence, % of fluorescent control in experiment [9] was 0.41% [at 18.6 µM].
For `CCCCC(CC)COC(=O)CCCCC(=O)OCc1ccccc1` (stereo not given), the Potency entry in experiment [1], in [2], in [3], in experiment [4], in experiment [5] and in [7] was “inactive” each time. Also, the Potency entry in experiment [8] and in experiment [9] was “inactive” in each case.
In the case of `Cc1ccc(-c2ccccc2)cc1`, the Potency entry in [1], in [2], in experiment [3], in experiment [4], in experiment [5] and in experiment [6] was “inactive” throughout. In addition, the Potency entry in experiment [7], in [8] and in experiment [9] was “inactive” throughout.
Regarding `CC(C)(C)NSc1nc2ccccc2s1`, the Potency result in experiment [1], in [2], in experiment [3], in experiment [4], in [5] and in [7] was “inactive” in each case. Also, the Potency result in experiment [8] and in experiment [9] was “inactive” throughout.
Consider `Cc1ccc(N/N=c2\c(=O)cc/c(=N\Nc3ccc(S(=O)(=O)O)cc3)c2=O)c(C)c1`, for which the Potency result in experiment [1], in [2], in [3], in [5], in experiment [7] and in experiment [8] was “inactive” throughout. Besides, the Potency result in experiment [9] was “inactive”. Moreover, the Potency in experiment [4] is 61.1 µM (active).
Consider `O=S(=O)(O)c1ccccc1/C=C/c1ccc(-c2ccc(/C=C/c3ccccc3S(=O)(=O)O)cc2)cc1`, for which the Potency was 17.5 µM (active) in [1] and 5.01 µM [fluorescent] (active) in experiment [8]. In addition, the Potency entry in [2], in experiment [3], in experiment [4], in experiment [5], in experiment [6] and in experiment [7] was “inactive” in each case. The Potency result in experiment [9] is “inactive”.
`CNC(=O)c1ccccc1Sc1ccc2c(/C=C/c3ccccn3)n[nH]c2c1`: the Potency in experiment [1] was 0.75 µM (active); in [2] it was 0.237 µM (active); in experiment [4], 13.3 µM (active). The Potency entry in experiment [3], in experiment [6], in [7], in experiment [8] and in [9] was “inactive” each time.
As for `OC/C=C/CO`, the Potency entry in experiment [1], in [2], in experiment [3], in experiment [4], in experiment [7] and in experiment [8] was “inactive” each time. Moreover, the Potency entry in experiment [9] is “inactive”.
Regarding `CN1CCCCC1CCN1c2ccccc2Sc2ccc(S(C)=O)cc21` (stereo not given), the Potency result in experiment [1], in experiment [2], in [3], in [4], in experiment [5] and in experiment [6] was “inactive” throughout. For the same compound, the Potency entry in [7], in [8] and in [9] was “inactive” each time.
